Data on 40 compounds can be found in PubChem BioAssay (NCI).

Molecules are shown by their SMILES. The panel holds about 83,000 compounds, 20% with a hit somewhere; the sample as a whole holds those more often.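 Negative percent growth values reflect cell death: -40 means 40% of the cells present at the start died, and -100 means all died.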 A number with no mark means an inactive call. Calls of active or inactive are those of the source.

The assay relates to SK-MEL-5 melanoma. Briefly: NCI-60 one-dose screen, 48 h (100 = growth as untreated, 0 = no growth, -100 = all killed). The note with it: 10 µM unless noted. As to the method: Growth inhibition of the SK-MEL-5 human tumor cell line is measured as a screen for anti-cancer activity. Cells are grown in 96 well plates and exposed to the test compound for 48 hours. Compounds are tested at a single concentration, which is 10^-5 M for most compounds. The reported endpoint is percent growth (GI% or GIPRCNT), where numbers from 0 - 100% represent growth inhibition, and numbers from -100% - 0 represent cell death. For example, a value of 40 represents 60% growth inhibition. A value of 0 means no net growth occurred over the course of the experiment. A value of -40 indicates 40% of cells at the beginning of the experiment died by the end of the experiment. A value of -100 means all cells are dead at the end of the experiment.
NCI-60 Human Tumor Cell Lines Screen was performed using the standard one-dose NCI protocol, which is described in more detail at https://dtp.cancer.gov/discovery_development/nci-60/default.htm.
Compounds with GIPRCNT values below 10 were considered active. Activity score was based on GIPRCNT using the following formula: […]
Score is 0 for GIPRCNT values of 100 or above, 50 for GIPRCNT values of 0, and 100 for GIPRCNT values of -100.
On to `C=C1CCC2C(C)(CO)C(O)CCC2(C)C1C/C=C1/C(=O)OCC1Oc1ccccc1C` (stereo not given), for which the growth was 93.6%.

As for `O=C1c2c(c3c4ccccc4n(CCCCCCBr)c3c3[nH]c4ccccc4c23)C(=O)N1O`, the growth was -69.5% (active).

Turning to `CCCCN(CCCC)c1ccc(C(=N)c2ccc(N(CCCC)CCCC)cc2)cc1`, the growth is -97% (active).

Consider `COc1cc(Cn2cc3c(c2)-c2oncc2CC3)cc(OC)c1OC`, for which the growth was -36% (active).

In the case of `COc1ccc(S(=O)(=O)n2ccc(-c3ccc4c(c3)CCC(C)(C)O4)n2)cc1OC`, the growth was 28.2%.

Take `COc1ccc2c(c1)NC1=C(C(=O)OC1)C2c1cc(OC)c2c(c1)OCO2` (stereo not given): the growth was -55.1% (active).

As for `COc1ccc(-c2nc(/C=C3/C(=O)Nc4ccc(F)cc43)c3ccccn23)cc1`, the growth was 102%.

Consider `CCC(=O)OC1=CN2C(=NC(c3ccc(N)cc3)=CC2c2cc(OC)c(OC)c(OC)c2)S1` (stereo not given), for which the growth was 66.9%.

Take `Nc1ccc(C(=O)CSc2nc3ccccc3[nH]2)cc1`: the growth is 97.9%.

`CN1CCN(Cc2ccc(NC(=O)c3cncc(C#Cc4cnc(N)c5ccncc45)c3)cc2C(F)(F)F)CC1`: the growth is 11.9%.

`Fc1ccc(Nc2ncnc3ccc(-c4cnc5[nH]ccc5c4)cc23)cc1Cl`: the growth is 21%.

In the case of `Cc1nn(-c2ccc(Cl)cc2)c2ncnc(N/N=C/c3cccc([N+](=O)[O-])c3)c12`, the growth was 105%.

As for `COc1cc(/C=N\NC(=O)CN2CCN(c3cc4c(cc3F)c(=O)c(C(=O)N/N=C/c3cc(OC)c(OC)c(OC)c3)cn4C3CC3)CC2)cc(OC)c1OC`, the growth was -15.4% (active).

`Cc1ccc(S(=O)(=O)c2nc(-c3ccccc3)oc2S(C)(=O)=O)cc1`: the growth was 88.8%.

For the compound `COc1ccc(Nc2[nH]n3c(=O)cc(-c4ccccc4)nc3c2C(=O)Nc2ccc(C)cc2)c(OC)c1`, the growth is 98.4%.

Turning to `ClC(Cl)c1nc(-c2cccnc2)n2nc(-c3ccccc3)cc2n1`, the growth is 36%.

For `O=S(=O)(c1ccc(OCCO)cc1)c1ccc(OCCO)cc1`, the growth was 89.7%.

Regarding `O=C(Nc1cccc(-n2cc(-c3ccncc3)c(-c3ccc(Cl)c(O)c3)n2)c1)Nc1cc(C(F)(F)F)cc(C(F)(F)F)c1`, the growth was -94.7% (active).

For `N/C(=N\C(N)=N\c1nc2ccccc2s1)c1ccncc1`, the growth is 59%.

Consider `CC(C)(C)Nc1c(-c2cccs2)nc2ncccn12`, for which the growth was 93.8%.

For the compound `O=C(c1ccccc1)C1OC1c1ccc([N+](=O)[O-])cc1` (stereo not given), the growth was 52.7%.

For `COc1ccc(-c2nc(N3CCCC3=O)sc2Br)cc1OC`, the growth was 89.8%.

`NC(=N\N=C/c1ccc(O)cc1)/C(N)=N\N=C/c1ccc(O)cc1`: the growth is 28.7%.

For the compound `O=[N+]([O-])c1cccc(-c2nc3sccn3c2-c2ccnc(NCCCNS(=O)(=O)c3ccc(Cl)cc3)n2)c1`, the growth is -17.2% (active).

Take `O=C(NS(=O)(=O)c1ccc2ccccc2c1)n1cc(-c2ccncc2)c(-c2ccc(Cl)c(O)c2)n1`: the growth is 77.5%.

`COC(=O)[C@]12CC[C@@H](C)[C@H](C)[C@@H]1C1=CC[C@@H]3[C@@]4(C)C(C=O)=C[C@@](C)(COC(=O)c5ccco5)[C@@H]4[C@H](O)C[C@@]3(C)[C@]1(C)CC2`: the growth is -94.9% (active).

`CCN(CC)CCC(CNc1ccnc2cc(Cl)ccc12)c1ccccc1` (stereo not given): the growth is -75.2% (active).

Consider `COc1ccc(C(=O)c2cc(OC)c(OC)c(OC)c2OC)cc1O`, for which the growth was 2.02% (active).

Regarding `O=C1C2(c3ccccc3)C(c3ccccc3)=C(c3ccccc3)C1(c1ccccc1)C1CC=CC12` (stereo not given), the growth was 85.8%.

`Clc1ccc2c(NC3CCC(NC4CCCCC4)CC3)ccnc2c1` (stereo not given): the growth was 18.6%.

Regarding `COc1cc(NCCCCCN)c2ncccc2c1`, the growth is 111%.

In the case of `Clc1ccc(-c2nc3ccccc3s2)cc1Cl`, the growth was 89.8%.

As to `COc1ccc(-c2nc3sc(-c4cc(OC)c(OC)c(OC)c4)nn3c2/C=C2/C(=O)Nc3ccc(F)cc32)cc1`, the growth is -39.2% (active).

On to `FC(F)(F)c1ccccc1-c1cn2c(ccc3ccccc32)n1`, for which the growth was 80.7%.

Consider `COc1ccccc1CNCCCN1C(=O)c2ccc3c4c(ccc(c24)C1=O)C(=O)N(CCCNCCCCNCCCN)C3=O`, for which the growth is -99.3% (active).

Turning to `Fc1ccccc1-c1nc(-c2nc3cc(Cl)c(Cl)cc3[nH]2)c2ccccn12`, the growth was 79.4%.

Take `O=[N+]([O-])c1cc(S(=O)(=O)Oc2ccccc2)ccc1Cl`: the growth was 6.43% (active).

In the case of `COc1cc(C2C3=C(COC3=O)Nc3cc4c(cc32)OCO4)cc2c1OCO2` (stereo not given), the growth was -60.6% (active).

Turning to `Cc1ccc(S(=O)(=O)NCCNc2cc(-c3cn(C(C)(C)C)nc3-c3cccc(O)c3)ccn2)cc1`, the growth is 30.9%.

On to `O=C(Nc1ccncc1)C(=O)c1cn(S(=O)(=O)c2ccc(Br)cc2)c2ccccc12`, for which the growth is 14.5%.
